Source: PubChem BioAssay (The Scripps Research Institute Molecular Screening Center)
Rows were chosen to be rich in hits. Some 1.1% of all compounds tested hit in one or more screens of this group.
HTR5A ag ctr = activates human HTR5A in OPRM1-OPRD1 agonist counter-screen. activation, % at 9.3 µM. hit rate 0.61% among 340,000. HTR5A agonist assay, luminescence, cell-based; in the data active = activation mostly above about 9.5%, no sharp cut-off; inactive = mostly below about 7.6%;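 also: 0% = cells with vehicle only and 100% = reference agonist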
Target sequence (P47898 whole entry, looked up): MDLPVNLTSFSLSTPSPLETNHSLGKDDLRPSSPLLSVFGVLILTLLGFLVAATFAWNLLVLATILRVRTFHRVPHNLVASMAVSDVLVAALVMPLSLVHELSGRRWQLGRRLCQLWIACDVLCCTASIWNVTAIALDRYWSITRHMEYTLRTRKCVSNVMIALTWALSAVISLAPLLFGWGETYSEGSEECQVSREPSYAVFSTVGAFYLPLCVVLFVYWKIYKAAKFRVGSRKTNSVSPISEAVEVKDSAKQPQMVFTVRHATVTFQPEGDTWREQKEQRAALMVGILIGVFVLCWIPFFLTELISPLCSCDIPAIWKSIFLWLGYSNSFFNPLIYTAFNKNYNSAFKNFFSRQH
OPRM1-OPRD1 inv = mu-delta opioid heterodimer inverse agonism | P35372+P41143 | cell-based MOR-DOR heterodimer luminescence | inhibition, % at 9.3 µM | hit rate 0.21% among 340,000; in the data active = inhibition above about 22%, passing the limit was not always enough;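 also: 0% = cells with DMSO and 100% = wells without cells with DMSO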
MOR-DOR ag-1 = OPRM1-OPRD1 heterodimerization agonism; P35372+P41143; cells, luminescence; activation, % at 9.3 µM; hit rate 0.3% among 340,000; AID 504326;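 also: 0% = vehicle-treated cells and 100% = reference agonist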
HTR5A inv ag = inverse agonist of human HTR5A in OPRM1-OPRD1 counter-screen; hit rate 0.083% among 340,000; P47898; inhibition, % at 9.3 µM; HTR5A cell line, luminescence, inverse agonism; in the data active = inhibition mostly above about 23%, no sharp cut-off; inactive = mostly below about 18%;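 also: 0% = cells with DMSO and 100% = no-cell wells with DMSO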
MOR-DOR ag-2 = counter-screen for HTR5A agonists: OPRM1-OPRD1 heterodimerization agonism. shares compounds with HTR5A ag ctr. U2OS counter-screen cells, complementation luminescence, 3 h. activation, % at 9.3 µM. hit rate 13% among 800. AID 504913
HTR5A ag conf = confirmation of human HTR5A agonists | shares compounds with HTR5A ag ctr | HTR5A agonist cell assay, luminescence | activation, % at 9.3 µM | hit rate 17% among 800 | AID 504915; in the data active = activation above about 17%;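 also: 0% = cells with vehicle only and 100% = full reference agonist response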
An asterisk follows results filed as active; . = no result given. Rule as the data show it, unless noted: active = activation above about 18%; inactive = the rest.

SMILES	HTR5A ag ctr	OPRM1-OPRD1 inv	MOR-DOR ag-1	HTR5A inv ag	MOR-DOR ag-2	HTR5A ag conf
CCc1noc(C)c1C(=O)OCC(=O)N(CC)c1c(N)n(Cc2ccccc2)c(=O)[nH]c1=O	-1	12	-2	4	.	.
COc1ccc(Oc2ccc3c(C(F)(F)F)cc(C(F)(F)F)nc3n2)cc1	-1	-4	1	2	.	.
COc1ccc(CCNS(=O)(=O)c2ccc(OC)c(OC)c2)cc1OC	17*	6	-1	-48	2	-3
Cc1cc(Cl)ccc1Oc1ncc(CN2CCN(c3ccccc3)CC2)s1	3	-6	1	-23	.	.
Cc1cc(/C=C(\C#N)C(=O)NCCc2c[nH]c3ccccc23)c(C)n1C	66*	7	-1	-172	-1	-5
COc1ccc(CCNC(=O)Cn2c(=O)oc3cc(Cl)ccc32)cc1OC	3	-3	1	-1	.	.
CC(c1ccc(F)cc1)n1cc(S(=O)(=O)N2CCCC2)ccc1=O (stereo not drawn)	-3	8	-2	9	.	.
O=C(Nc1nnc(SCc2ccc(Cl)cc2)s1)C1CCCO1 (stereo not drawn)	21*	9	-2	-54	1	-1
CCN(CC(=O)Nc1c(F)cccc1F)C(=O)c1ccc(N2CCCC2)c([N+](=O)[O-])c1	0	16	-2	-1	.	.
COc1ccc(CC(=O)N(Cc2ccccc2)c2ccccc2)cc1S(=O)(=O)N1CCOCC1	1	-1	0	-2	.	.
O=C(NCCc1ccc(Cl)cc1)C1CCC(=O)N1Cc1ccc(F)cc1 (stereo not drawn)	17*	11	-2	-49	0	0
CCc1sc(/C=C(/C#N)C(N)=S)cc1[N+](=O)[O-]	-3	0	0	10	.	.
c1cncc(CSc2ccc(-c3cccs3)nn2)c1	4	4	-1	-11	.	.
CCc1ccc2[nH]c(=O)c(CN(Cc3ccc4c(c3)OCO4)Cc3nnnn3C3CCCC3)cc2c1	19*	-48	8	3	6	2
COc1ccc(C(=O)OCC(=O)N(C)C2CCS(=O)(=O)C2)cc1S(=O)(=O)N(C)Cc1ccccc1 (stereo not drawn)	-4	19	-4	12	.	.
COc1ccc(OC)c(NC(=S)N(CCc2c(C)[nH]c3ccccc23)Cc2cccs2)c1	7	-14	3	-19	.	.
CC(C)(C)NC(=O)NC(=O)CN1CCN(c2ccc(O)cc2)CC1	-2	-20	4	15	.	.
Cc1ccc2[nH]cc(CCNS(=O)(=O)c3ccc(F)cc3)c2c1	3	-1	0	3	.	.
COc1ccc2[nH]cc(CCNC(=O)C3CCCO3)c2c1 (stereo not drawn)	42*	11	-2	-139	3	35*
Cc1cccc(C(=O)O/N=C2\CCSc3ccc(C)cc32)c1	15*	-8	2	10	7	41*
Cc1[nH][nH]c(=O)c1C(c1c(C)[nH][nH]c1=O)c1cn(Cc2ccc(Cl)c(Cl)c2)c2ccccc12	1	33	-6	-30	.	.
CCCCNc1nc2c(S(=O)(=O)c3ccccc3)nnn2c2ccccc12	0	-3	1	-29	.	.
O=C(Nc1ccc(-n2cc(Cl)cn2)cc1)c1ccncc1	14*	7	-1	-14	18*	6
O=C(O)/C=C/C(=O)Nc1ccc(C2(c3ccc(NC(=O)/C=C/C(=O)O)cc3)c3ccccc3-c3ccccc32)cc1	26*	-10	2	-100	4	-1
CCCOc1ccc(Br)cc1/C=N/NC(=O)c1cc(OC)c(OC)c(OC)c1	4	-18	3	-27	.	.
SMILES	HTR5A ag ctr	OPRM1-OPRD1 inv	MOR-DOR ag-1	HTR5A inv ag	MOR-DOR ag-2	HTR5A ag conf
Cc1nc(NC(=O)c2cc3ccccc3o2)ccc1Br	22*	-5	1	-52	4	0
O=c1cc(CSc2nnc(NC3CCCCC3)s2)nc2sccn12	0	19	-4	-10	.	.
CCCCc1cc(=O)oc2cc(OCC(=O)NC3CCN(Cc4ccccc4)CC3)ccc12	15*	-10	2	-9	5	8
CCOC(=O)c1c(NC(=O)CSc2n[nH]c(CNc3ccccc3)n2)sc(C)c1C	23*	-50	9	-12	6	4
CCN1CCN(c2ccc(NC(=O)c3ccc(Br)o3)cc2)CC1	-2	10	-2	-2	.	.
COc1cccc(NC(=S)N2CCCN(Cc3ccc(F)cc3)C2)c1	33*	0	0	-14	4	26*
CCOc1ccc(C(=O)N2CCN(Cc3ccccc3)CC2)cc1OCC	16*	0	0	-1	4	-1
CCOC(=O)c1coc(CNC(=O)c2c(C)oc3c2CCCC3)c1	15	0	0	-36	.	.
CCOC(=O)N1CCc2c(sc3c2c(=O)n(Cc2ccccc2)c(=O)n3Cc2cccc(C)c2)C1	2	3	0	-5	.	.
COc1ccc(-c2csc(NC(C)c3nc4cc(C(=O)NCCCO)ccc4n3Cc3ccc(C)cc3)n2)cc1 (stereo not drawn)	30*	4	-1	-143	0	38*
COc1ccc(-c2nn(-c3ccccc3C)cc2CNCCc2cnc[nH]2)cc1F	-3	-42	9	10	.	.
CN(C(=O)CSc1nncn1-c1ccccc1)C1CCS(=O)(=O)C1 (stereo not drawn)	16	5	-1	-45	.	.
COc1ccc(CNC(=O)CCc2cc(OC)c(OC)c(OC)c2)cc1	1	8	-2	-5	.	.
Cc1cc(NC(=O)CSc2nc(-c3ccc(Cl)cc3)cs2)no1	20*	-31	6	-53	2	6
CCOc1ccccc1NC(=S)N(CCOC)C1CCN(C(C)=O)CC1	15*	5	-1	12	3	-1
Oc1ccccc1N1CCN(Cc2ncc(-c3ccccc3)o2)CC1	-5	-15	2	-6	.	.
COc1ccccc1NC(=S)N1C2CCC1CC(NC(=O)NC13CC4CC(CC(C4)C1)C3)C2 (stereo not drawn)	16*	-3	1	-36	0	3
Cc1c(-c2ccccc2)nc(N)c(C#N)c1-c1ccco1	-4	11	-2	11	.	.
COC(=O)c1cc(NS(=O)(=O)c2ccc(N3CCOCC3)c(N)c2)cc(C(=O)OC)c1	15*	-22	4	-52	5	-12
COc1ccc(N(Cc2cc3ccc(C)cc3[nH]c2=O)C(=O)c2ccco2)cc1	1	11	-2	-24	.	.
COc1ccc(NC(=S)N2CCCN(Cc3cccc(Cl)c3)C2)cc1	48*	5	-1	7	167*	-2
Brc1ccc(-c2csc(-c3c[nH]c4ccccc34)n2)cc1	1	-1	0	-2	.	.
COC(=O)c1ccc(Cn2cc(Cl)cn2)cc1	24*	11	-2	-64	3	1
Fc1ccc(N2CCN(Cc3ccccn3)CC2)cc1	5	16	-3	-8	.	.
O=C(c1ccc(Cl)c(S(=O)(=O)N2CCCC2)c1)N1CCN(c2ccccc2F)CC1	21*	-10	2	-68	-3	-8
CCOc1cc(S(=O)(=O)N2CCCCCC2)ccc1F	20*	-4	1	-15	2	4
